By AC50 is commonly meant the midpoint of the concentration-response curve, whichever way the signal moves.

Records with an inconclusive call do not appear. Activity calls are given as the source filed them. Rule for the calls, unless noted: active = hit-call score of the fitted dose curve at least 0.9, where 1 is the maximum; inactive = score below 0.9.

Assay [1] in a line: CCTE_Mundy_HCI_Cortical_Synap_Neur_Matur_CellBodySpotCount: CCTE's Synaptogenesis and Neurite Maturation Assay in rat cortical cells for Cell Body Spot Count, Mundy Lab (AID 2284223). In a few lines:
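Rat primary cortical cultures received AraC at DIV 5 to arrest glia, were dosed with chemical at DIV 7 with media change, and were fixed at DIV 12 (288.33 h). Synaptophysin puncta on MAP2-positive cell bodies per neuron were counted by high-content imaging versus DMSO.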

Assay [2] is described as follows: UKN4_HCS_LUHMES_cell_viability: Viability Assessment in the University of Konstanz (UKN) Leist Lab Neurite Outgrowth Assay in human LUHMES cells (UKN4) (AID 2284232). An outline of the steps:
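Fluorescence intensity from high-content imaging of Hoechst H-33342/calcein-AM-stained cells served as the viability read-out. Human LUHMES precursors were differentiated 2 days, replated and treated 24 h; curves were fitted bidirectionally against DMSO.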

A short description of assay [3]: UKN2_HCS_IMR90_cell_viability: Viability Assessment in the University of Konstanz (UKN) Leist Lab Neural Crest Cell Migration Assay in human induced IMR90 Pluripotent Stem Cells (UKN2) (AID 2284233).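 Note: viability of neural crest cells differentiated from IMR90 iPSC measured by calcein-AM fluorescence imaging; cells exposed to compound for 24 h after a 24 h migration phase.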 In a few lines: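 Human IMR90-derived neural crest cells were allowed to migrate for 24 h into a cell-free zone, then exposed to test chemicals for 24 h. Calcein-AM and Hoechst staining with high-content imaging gave viability, analysed against DMSO baseline.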

Assay [4] in a line: CCTE_Mundy_HCI_Cortical_NOG_NeuronCount: CCTE's Neurite Outgrowth Assay in rat cortical cells for Neuron Count, Mundy Lab (AID 2284236; active = hit-call score of the fitted dose curve at least 0.9, where 1 is the maximum;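 note: neurons counted by imaging betaIII-tubulin and Hoechst stained cortical cells; cells exposed to compound for about 48 hours before fixation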). An outline of the steps:
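Read-out: neuron number by high-content imaging of betaIII-tubulin (Alexa Fluor-488) and Hoechst-labelled rat primary cortical cells.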

The nature of assay [5]: CCTE_Mundy_HCI_Cortical_NOG_BPCount: CCTE's Neurite Outgrowth Assay in rat cortical cells for Branch Point Count, Mundy Lab (AID 2284237).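 For AC50: branch points counted about two days after chemical exposure.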 An outline of the steps: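 Measured 50.33 h after dosing, this morphology endpoint uses rat primary cortical cultures labelled for betaIII-tubulin. Branch points are quantified by high-content imaging, with DMSO as negative control and baseline.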

Assay [6] is described as follows: CCTE_Mundy_HCI_hNP1_Casp3_7: CCTE's Caspase-Glo 3/7 Assay in human neuroprogenitor cells for Apoptosis, Mundy Lab (AID 2284240). An outline of the steps:
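Apoptosis is scored by activated caspase-3/7 luminescence in WA09-derived neural progenitor cells, measured 26.5 h after chemical dosing. Values represent gain of signal relative to DMSO vehicle.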

Assay [7] is described as follows: CCTE_Mundy_HCI_hNP1_CellTiter: CCTE's Cell Titer-Glo 2 Assay in human neuroprogenitor cells for Viability, Mundy Lab (AID 2284241; active = hit-call score of the fitted dose curve at least 0.9, where 1 is the maximum). An outline of the steps: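 Human neural progenitor cells (hNP1, WA09-derived) were plated on poly-L-ornithine/laminin and grown 40 to 44 hours at 37 °C, 5% CO2 before chemical addition. Twenty-four hours later, ATP was measured by CellTiter-Glo luminescence; loss of signal versus DMSO indicates reduced viability.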

Assay [8] is described as follows: CCTE_Mundy_HCI_Cortical_Synap_Neur_Matur_NeuronCount: CCTE's Synaptogenesis and Neurite Maturation Assay in rat cortical cells for Neuron Count, Mundy Lab (AID 2284242; active = hit-call score of the fitted dose curve at least 0.9, where 1 is the maximum;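 for AC50: hits reduce neuron count versus DMSO baseline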). In a few lines:
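Neuron number was scored by automated high-content imaging of Hoechst- and MAP2-labelled rat primary cortical cells. Glial growth was arrested with AraC at DIV 5, compounds were applied from DIV 7, and cultures ended at DIV 12.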

Assay [9] can be described thus: BSK_BT_PBMCCytotoxicity: PBMC Cytotoxicity Assessment in the BioMAP Diversity Plus: BT Assay (AID 2284225).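 Note: PBMC viability measured by Alamar Blue dye reduction fluorescence.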 The note with it: primary human B cells with PBMC. An outline of the steps: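 PBMC (75,000/well) pretreated with compound 1 h, then activated with SEB and TSST-1 (20 ng/mL each final), incubated 90 h; Alamar Blue added 6 h, fluorescence read at 546/580 nm. Fitted relative to DMSO.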

Read-out in assay [10]: Secreted IgG (sIgG), gene 3500
The assay can be described thus: BSK_BT_sIgG: BioMAP Diversity Plus: BT Assay for Secreted IgG (sIgG) Biomarker Activity (AID 2284226). The note with it: primary human B cells with PBMC. In a few lines:
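Read-out: ELISA for secreted IgG after 24 h of chemical exposure in a B cell plus PBMC co-culture. Values reflect upward-direction fitting against DMSO negative controls.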

Assay [11] can be described thus: BSK_BT_Bcell_Proliferation: Viability Assessment in the BioMAP Diversity Plus: BT Assay for B cell Proliferation (AID 2284227). The following applies: primary human B cells with PBMC. In a few lines: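 SRB-based protein staining (0.1% SRB after 10% TCA fixation, 560 nm) quantifies proliferation in human B cells co-cultured with PBMC, 72 h post-dosing, with signal gain scored relative to DMSO negative control.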

Read-out in assay [12]: Interleukin 6 (IL6), IL6 (gene 3569)
Nature of the assay: BSK_BT_xIL6: BioMAP Diversity Plus: BT Assay for Interleukin 6 (IL6) Biomarker Activity (AID 2284228). The note with it: primary human B cells with PBMC. In a few lines: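 Human B cell plus PBMC co-culture exposed to test chemical for 24 h; secreted IL-6 quantified by Luminex xMAP bead assay. Activity fitted in the positive direction against DMSO as negative control and baseline.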

Read-out in assay [13]: Interleukin 17A (IL17A), IL17A (gene 3605)
Nature of the assay: BSK_BT_xIL17A: BioMAP Diversity Plus: BT Assay for Interleukin 17A (IL17A) Biomarker Activity (AID 2284229). The following applies: primary human B cells with PBMC. An outline of the steps:
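B cells co-cultured with PBMC were exposed to test chemicals, and secreted IL-17A was quantified 24 h after dosing by Luminex xMAP bead immunoassay. Activity was fitted in the gain direction against DMSO as baseline.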

Read-out in assay [14]: Vascular cell adhesion molecule 1 (VCAM1), VCAM1 (gene 7412)
The assay can be described thus: BSK_MyoF_VCAM1: BioMAP Diversity Plus: MyoF Assay for Vascular cell adhesion molecule 1 (VCAM1) Biomarker Activity (AID 2284231). The following applies: primary human lung fibroblasts. An outline of the steps: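 Primary human lung fibroblasts were dosed with test chemical for 24 h, then cell-surface VCAM-1 was measured by ELISA. Activity was fitted in the positive direction against DMSO as negative control and baseline.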

Read-out in assay [15]: Collagen I, COL1A1 (gene 1277)
Nature of the assay: BSK_MyoF_CollagenI: BioMAP Diversity Plus: MyoF Assay for Collagen I Biomarker Activity (AID 2284238). The following applies: primary human lung fibroblasts. In a few lines: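 Human lung fibroblasts were exposed to test chemical for 24 h, then Collagen I was quantified by ELISA. Activity was fitted in the increasing direction against DMSO as the negative control and baseline.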

Read-out in assay [16]: Collagen III, COL3A1 (gene 1281)
Nature of the assay: BSK_MyoF_CollagenIII: BioMAP Diversity Plus: MyoF Assay for Collagen III Biomarker Activity (AID 2284239). The note with it: primary human lung fibroblasts. An outline of the steps: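 Human lung fibroblasts were dosed with chemicals and, 24 hours later, collagen III was measured by ELISA. Activity was fitted in the positive direction against the DMSO negative-control baseline.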

Read-out in assay [17]: Interleukin 17F (IL17F), IL17F (gene 112744)
The assay can be described thus: BSK_BT_xIL17F: BioMAP Diversity Plus: BT Assay for Interleukin 17F (IL17F) Biomarker Activity (AID 2284243). The following applies: primary human B cells with PBMC. In a few lines:
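B cell/PBMC co-culture (human primary), 24 h compound exposure; sIL-17F by Luminex xMAP; gain-of-signal fit vs DMSO baseline.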

Read-out in assay [18]: Actin alpha 1 (ACTA1), ACTA1 (gene 58)
Nature of the assay: BSK_MyoF_ACTA1: BioMAP Diversity Plus: MyoF Assay for Actin alpha 1 (ACTA1) Biomarker Activity (AID 2284244). The note with it: primary human lung fibroblasts. In a few lines: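 Lung fibroblasts, human primary, 24 h compound exposure → a-SMA ELISA. Positive-direction fit vs DMSO control.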

Read-out in assay [19]: Tumor necrosis factor (Homo sapiens) (UniProt P01375)
Nature of the assay: BSK_BT_xTNFa: BioMAP Diversity Plus: BT Assay for Tumor necrosis factor alpha (TNF-alpha) Biomarker Activity (AID 2284230). The note with it: primary human B cells with PBMC. An outline of the steps:
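Compounds were added to a B cell plus PBMC co-culture, and after 24 h secreted TNF-alpha was quantified with Luminex xMAP technology, with responses fitted upward from the DMSO control.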

Sequence of Tumor necrosis factor (Homo sapiens) (P01375 whole entry, looked up): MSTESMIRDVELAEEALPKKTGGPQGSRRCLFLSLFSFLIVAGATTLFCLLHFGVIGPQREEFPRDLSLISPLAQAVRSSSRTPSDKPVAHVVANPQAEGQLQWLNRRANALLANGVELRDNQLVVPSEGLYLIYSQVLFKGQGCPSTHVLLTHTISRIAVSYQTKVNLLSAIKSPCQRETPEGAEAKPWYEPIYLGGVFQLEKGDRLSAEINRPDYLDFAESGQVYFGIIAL

Regarding `CNC(=O)CSP(=O)(OC)OC`, the call in assay [1], in [2], in [3], in assay [4], in [5] and in assay [6] was inactive. For the same compound, the compound was called inactive in [7].

In the case of `NC(=O)c1ccc(N)nc1`, the call in [1], in [4], in assay [6] and in [7] was inactive. Besides, the values for the AC50 in [5] and in assay [8] were 11.4 µM (active) and 7.58 µM (active), respectively.

`CC(C)[C@@H](Nc1ccc(C(F)(F)F)cc1Cl)C(=O)OC(C#N)c1cccc(Oc2ccccc2)c1` (stereo partly drawn): the compound was called inactive in [1], in assay [5], in assay [6], in [7] and in assay [8].

With `CCOC(=O)C(SP(=S)(OC)OC)c1ccccc1` (stereo not drawn), the outcome in assay [9], in assay [10], in assay [11], in assay [12], in assay [13] and in [14] was inactive. For the same compound, the outcome in assay [15], in assay [16] and in assay [17] was inactive. For the same compound, the concentration at half-maximal activity (AC50) in assay [18] was 20 µM (active).

For the compound `CCN(CC)C(=O)C(Cl)=C(C)OP(=O)(OC)OC`, the outcome in assay [9], in [11], in assay [12], in assay [13], in assay [19] and in assay [14] was inactive. Also, the result in assay [15] and in assay [17] was inactive. The values for the AC50 in assay [16] and in [18] were 0.016 µM (active) and 0.0702 µM (active), respectively.

With `Oc1cccc(-c2ccccc2)c1`, the result in assay [9], in assay [11], in assay [12], in assay [13], in [19] and in assay [17] was inactive. The AC50 was 32.3 µM (active) in assay [14], 20 µM (active) in assay [15], 31.3 µM (active) in assay [16] and 33.6 µM (active) in [18].

As to `Cc1cc(C(C)(C)c2ccc(O)c(C)c2)ccc1O`, the result in [9], in assay [11], in [12], in [13], in [19] and in assay [17] was inactive. Also, the AC50 was 16.4 µM (active) in [14], 15.4 µM (active) in [15], 15.1 µM (active) in assay [16] and 19 µM (active) in assay [18].

The values are drawn from PubChem BioAssay (EPA / NIEHS).
